Laboratory results published in publication PMC5540273 (PLoS ONE, 2017).

test system: T1, DCAMKL1; conditions: concentration: 1 μM, replicates: in singlicate; n = 1
T1 construct: gene DCLK1
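Also: KINOMEscan kinase panel screen.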

SMILES	%Inh [%]
Cn1ccc2ncnc(Oc3ccc(NC(=O)Nc4cccnc4)c(Cl)c3)c21	11
O=C(c1ccc(-c2cc(-c3c[nH]nc3-c3ccccn3)ccn2)cc1)N1CCCC1 [GW792479]	19
Nc1nc(-c2ccc3c(N)n[nH]c3c2)cc(N2CCC[C@@H](C(=O)Nc3ccccc3)C2)n1.O=C(O)C(F)(F)F.O=C(O)C(F)(F)F [GSK2288359]	12
Cl.Cl.c1ccc(-c2cc3ccncc3cc2OC2CCNCC2)cc1 [GSK1122999]	19
Fc1ccc(-c2ncn(CCCNCc3ccccc3)c2-c2ccncc2)cc1	0
CCn1c(-c2ccncc2)nc2cnccc21 [SB-735216]	8
C[C@H]1CC[C@@H](C(=O)Nc2ccccc2)CN1c1cc(-c2ccc3c(N)n[nH]c3c2)nc(N)n1 [GSK2283293]	23
NC(=O)c1sc(-n2cnc3ccccc32)cc1OCc1ccccc1F [GSK1024306]	0
Cl.Cn1ccc(-c2cccc(Nc3ccnc4cc(-c5nccs5)ccc34)c2)n1 [GW525701]	13
FC(F)(F)c1cc(Nc2nccc(-c3c(-c4ccc(Cl)cc4)nn4ncccc34)n2)ccc1Cl [GW829351]	0
N#Cc1ccc(Oc2ccc(Nc3ncnc4cc[nH]c34)cc2Cl)cc1	9
OCCOCCn1ccc2ncnc(Nc3ccc(Oc4cccc(Cl)c4)c(Cl)c3)c21	36
Fc1cccc(COc2ccc(Nc3ncnc4nn5ccccc5c34)cc2Cl)c1 [GW689066]	0
Nc1nc(-c2ccccn2)c(-c2ccnc3ccccc23)s1 [GW548057]	23
CCCc1ccc(S(=O)(=O)NC2CCN(c3ccnc(Nc4ccc(OC)cc4)n3)C2)cc1 (centres unmarked) [GSK1379737]	7
Cc1ccc(O)cc1Nc1cc(C(F)(F)F)nc2ccc(-c3ccncc3)cc12 [GW630823]	25
CNc1nccc(-c2c(-c3ccc(F)cc3)ncn2C2CCN(C)CC2)n1 [SB-222903]	19
Nc1nc(-c2cccnc2)c(-c2ccnc3ccccc23)s1 [GW684083]	18
O=C(Nc1ccccc1)Nc1ccc(Oc2ccc3nccn3n2)cc1	9
CC(C)(C)c1ccc(-n2cnc3c(N)ncnc32)cc1 [SKF-97263]	0
Cc1ccc(NC(=O)c2cccc(C#N)c2)cc1-c1ccc(C(=O)Nc2ccncc2)cc1 [GSK1398463]	19
Cc1ccc(C)c(NC(=O)NCCNc2ccnc(Nc3ccc(F)cc3)n2)c1 [GSK1379878]	19
Nc1nccc2scc(-c3ccc4c(c3)CCN4C(=O)Cc3cc(F)ccc3F)c12 [GSK2587663]	14

test system: T2, DCAMKL2; conditions: concentration: 1 μM, replicates: in singlicate; n = 1
T2 construct: gene DCLK2

SMILES	%Inh [%]
COc1ccc(NC(=O)Nc2ccc(C)c(-c3ccc(C(=O)Nc4ccncc4)cc3)c2)cc1 [GSK1398475]	0
Clc1ccc(-c2cc(-c3c[nH]nc3-c3ccccn3)ccn2)cc1 [GW681251]	0
CC(C)(C)OC(=O)NC1CCCN(c2cc(-c3ccc4c(N)n[nH]c4c3)nc(N)n2)C1 (centres unmarked) [GSK2286096]	0
CSc1ccc(NC2=C(c3ccccc3Cl)C(=O)NC2=O)cc1 [SB-342411]	0
COC(=O)c1cccc(NC(=O)NCCNc2ccnc(Nc3ccc(F)cc3)n2)c1 [GSK1379883]	0
Fc1cccc(COc2ccc(Nc3ncnc4sc(-c5ccc[nH]5)cc34)cc2Cl)c1 [GW707818]	0
c1ccc(-c2ccc3c(-c4ccnc(Nc5ccc6c(c5)OCCO6)n4)cnn3n2)cc1 [GW818941]	0
Fc1cccc(COc2ccc(Nc3ncnc4cc[nH]c34)cc2Cl)c1	8
COc1cc2c(Nc3cccc(NC(=O)c4ccccc4)c3)ncnc2cc1OCCCN1CCOCC1 [GSK223810]	14
COc1ccc(NC(=O)c2ccc(-c3cc(-c4nnc(C)o4)ccc3C)cc2)cc1 [GW595885]	0
Cl.Fc1ccccc1COc1ccc(Nc2ncnc3ccc(-c4nnc(C(F)(F)F)o4)cc23)cc1Cl [GW424170]	1
CNc1nccc(-c2c(-c3ccc(F)cc3)ncn2CCCN2CCOCC2)n1 [SB-222516]	0
Cc1cc(N2CCC(NS(=O)(=O)c3ccc(F)cc3)CC2)nc(Nc2cccc(C#N)c2)n1.O=C(O)C(F)(F)F [GSK1653537]	0
Cn1ccc2ncnc(Oc3ccc(NC(=O)Nc4cccnc4)c(Cl)c3)c21	0
O=C(c1ccc(-c2cc(-c3c[nH]nc3-c3ccccn3)ccn2)cc1)N1CCCC1 [GW792479]	10
Nc1nc(-c2ccc3c(N)n[nH]c3c2)cc(N2CCC[C@@H](C(=O)Nc3ccccc3)C2)n1.O=C(O)C(F)(F)F.O=C(O)C(F)(F)F [GSK2288359]	0
Cl.Cl.c1ccc(-c2cc3ccncc3cc2OC2CCNCC2)cc1 [GSK1122999]	0
Fc1ccc(-c2ncn(CCCNCc3ccccc3)c2-c2ccncc2)cc1	2

SMILES	%Inh [%]
CCn1c(-c2ccncc2)nc2cnccc21 [SB-735216]	0
C[C@H]1CC[C@@H](C(=O)Nc2ccccc2)CN1c1cc(-c2ccc3c(N)n[nH]c3c2)nc(N)n1 [GSK2283293]	0
NC(=O)c1sc(-n2cnc3ccccc32)cc1OCc1ccccc1F [GSK1024306]	1
Cl.Cn1ccc(-c2cccc(Nc3ccnc4cc(-c5nccs5)ccc34)c2)n1 [GW525701]	0
FC(F)(F)c1cc(Nc2nccc(-c3c(-c4ccc(Cl)cc4)nn4ncccc34)n2)ccc1Cl [GW829351]	0
N#Cc1ccc(Oc2ccc(Nc3ncnc4cc[nH]c34)cc2Cl)cc1	24
OCCOCCn1ccc2ncnc(Nc3ccc(Oc4cccc(Cl)c4)c(Cl)c3)c21	0
Fc1cccc(COc2ccc(Nc3ncnc4nn5ccccc5c34)cc2Cl)c1 [GW689066]	0
Nc1nc(-c2ccccn2)c(-c2ccnc3ccccc23)s1 [GW548057]	11
CCCc1ccc(S(=O)(=O)NC2CCN(c3ccnc(Nc4ccc(OC)cc4)n3)C2)cc1 (centres unmarked) [GSK1379737]	0
Cc1ccc(O)cc1Nc1cc(C(F)(F)F)nc2ccc(-c3ccncc3)cc12 [GW630823]	0
CNc1nccc(-c2c(-c3ccc(F)cc3)ncn2C2CCN(C)CC2)n1 [SB-222903]	0
Nc1nc(-c2cccnc2)c(-c2ccnc3ccccc23)s1 [GW684083]	4
O=C(Nc1ccccc1)Nc1ccc(Oc2ccc3nccn3n2)cc1	10
CC(C)(C)c1ccc(-n2cnc3c(N)ncnc32)cc1 [SKF-97263]	12
Cc1ccc(NC(=O)c2cccc(C#N)c2)cc1-c1ccc(C(=O)Nc2ccncc2)cc1 [GSK1398463]	15
Cc1ccc(C)c(NC(=O)NCCNc2ccnc(Nc3ccc(F)cc3)n2)c1 [GSK1379878]	0
Nc1nccc2scc(-c3ccc4c(c3)CCN4C(=O)Cc3cc(F)ccc3F)c12 [GSK2587663]	8
